Measured values from PubChem BioAssay (NCATS).
Results filed as inconclusive are left out. The call rests on the fitted dose curve; in most records, active means well fitted curve in either direction with a large enough effect (not every such curve was filed as active); inconclusive means small, poorly fitted or top-dose-only effect, or another doubt; inactive means flat fitted curve, though single readings scatter.

test: NFAT Signaling Pathway (AID 444); conditions: Jurkat NFAT-bla M1, carbachol, beta-lactamase ratio, 5 h; at 7.69 µM (top of the series) unless noted;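 further: carbachol stimulus at about its EC50 of 1 µM final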
Outline: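 Read-out: CCF4 FRET ratio (460 nm/530 nm) after 1 h RT dye loading, used for %activity and AC50 from titration series. Cells: Jurkat NFAT-β-lactamase/M1 line, treated with compound plus 1 uM carbachol for 5 h, 37 °C.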
On the % scale 0 is the no-effect control and ±100 the full control effect.

Activity change, negative = inhibition, inactive:
Cc1nc2cnc(Oc3cccc(Cl)c3)nc2n(C2CC2)c1=O -5.3%
CNc1ncncc1-c1ccccc1C(F)(F)F 11.4%
CC(=O)NCCNc1nc(-c2ccc(C(=O)N(C)C)cc2)nc2ccccc12 9.74%
COc1ccc(CNc2ccnc(-c3ccc(C(=O)N(C)C)cc3)n2)c(OC)c1 -8.82%
Clc1ccccc1-c1cc(NCCN2CCOCC2)ncn1 -9.62%
COc1ccc(CNc2cc(-c3cccnc3)ncn2)c(OC)c1 10.5%
CCNc1ncc2nc(-c3ccc(OC)cc3)c(=O)n(CCC#N)c2n1 -15.6%
FC(F)(F)c1ccccc1-c1cncnc1NCc1cccnc1 -6.58%
COc1ncc2nc(-c3cn(C)c4ccccc34)c(=O)n(C)c2n1 11.4%
CN(C)C(=O)c1ccc(-c2cncnc2NCc2ccccc2)cc1 -3.31%
COc1ccc(-n2c(=O)c(CCc3ccccc3)nc3cncnc32)cc1 -3.92%
Cc1nc2cnc(N(C)C)nc2n(-c2ccccc2)c1=O 9.3%
COc1ccccc1CNc1ncncc1-c1ccc(C(=O)N(C)C)cc1 1.11%
COc1ccc(CNc2ncncc2-c2ccccc2C(F)(F)F)c(OC)c1 -7.18%
COCCn1c(=O)c(-c2cccc(C#N)c2)nc2cnc(N3CCOCC3)nc21 -8.26%
CNc1ncncc1-c1ccccc1C 9.64%
O=c1cnc2cnc(Oc3ccccc3)nc2n1C1CC1 -5.78%
